We go through four molecules from PubChem BioAssay.

Inconclusive results are not listed. The source made the active and inactive calls. Unless noted, how the calls were made is not given here.

Assay [1] is described as follows: rapamycin-like changes in RPL19A-GFP expression – cell-based, S. cerevisiae, multiplex flow cytometry, primary screen (AID 1862; in the data active means percent of DMSO control GFP below about 86%;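 further: lower values mimic rapamycin by blocking the RPL19A rise seen in DMSO cells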). As to conditions: S. cerevisiae RPL19A-GFP strain, flow cytometry fluorescence, 3 h; at 10 µM; stronger effect = lower value. For orientation: In flow cytometry, cells or beads pass a laser one at a time.
The nature of assay [2]: TOR pathway GLN3 branch reporter MEP2-GFP changes – S. cerevisiae, multiplex flow cytometry, primary screen (AID 1867;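 active means GFP response, as percent of the DMSO control, above the screen-wide mean plus 3 SD, about 139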;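 further: median GFP channel fluorescence of barcode-gated MEP2-GFP cells measured by flow cytometry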). As to conditions: S. cerevisiae MEP2-GFP strain, 3 h, at 10 µM, stronger effect = higher value.
A short description of assay [3]: TOR pathway RTG branch CIT2 reporter changes – S. cerevisiae, GFP fusion, multiplex flow cytometry, primary screen (AID 1870;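 active means percent response above a set limit, the screen-wide mean plus 3 SD, cut at about 130% in these data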;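 further: barcoded CIT2-GFP strain pooled with four other GFP strains with rapamycin as positive control; median GFP fluorescence per well over plate mean of DMSO wells so 100% = DMSO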). As to conditions: S. cerevisiae CIT2-GFP expression, 3 h, at 10 µM, stronger effect = higher value.
A short description of assay [4]: TOR pathway LAP4-GFP level changes – S. cerevisiae, multiplex flow cytometry, primary screen (AID 1873;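 active means GFP signal, as percent of the solvent control, above the screen mean plus 3 SD, about 149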). As to conditions: S. cerevisiae LAP4-GFP expression, 3 h, at 10 µM, stronger effect = higher value.
Assay [5] can be described thus: yeast AGP1-GFP level changes, GLN3 branch – cell-based, multiplex flow cytometry, S. cerevisiae, primary screen (AID 1887;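 active means GFP signal above the screen-wide mean plus 3 SD, that is over about 124.5% of the solvent control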;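 further: AGP1-GFP fusion strain of S. cerevisiae within a five-strain barcoded multiplex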). As to conditions: 3 h, at 10 µM, stronger effect = higher value.
Assay [6] can be described thus: reduced mouse 2C T cell binding to pMHC/ICAM-1 vesicles – MLPCN validation set, flow cytometry, LFA-1/ICAM-1 modulator project, pilot screen (AID 2523;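 active means response below a set limit, under 55% cells CD8-positive and vesicle-bound, and CD8 cells' 90th-percentile brightness under 279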;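 on vesicle binding response: mean PE anti-B7-1 fluorescence of CD8+ cells relative to row control; 100% = QL9-loaded vesicles with DMSO vehicle in the same plate row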). As to conditions: 2C mouse CD8+ T cells, at 7 µM, stronger effect = lower value; double positive events: measured here: CD8+/vesicle+ event percentage.
Assay [7] addresses Integrin beta-1 (Homo sapiens) + Integrin alpha-4 (Homo sapiens) (UniProt P13612+P05556). As to the kind of experiment: alpha4beta1 integrin LIBS antibody binding reduction – U937 cells, HUTS-21 mAb, flow cytometry, validation set, VLA-4 allosteric modulator project, pilot screen (AID 2674;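 active means inhibition above 50%, about 3 SD of the validation set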;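 further: antibody binding induced by the VLA-4 ligand LDV present at three times its Kd; 0% = LDV ligand with antibody and no compound and 100% = antibody without LDV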). As to conditions: HUTS-21 LIBS mAb binding, at 6.7 µM, stronger effect = higher value.
Assay [8] can be described thus: calorie-restriction mimetic ROS inhibitors, yeast – validation compound set, pilot screen (AID 2706;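 active means superoxide response below 65% of plate, a cut near 3 SD across the whole screen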;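 further: yeast exposed to compound for one week at 30 degrees C before staining; 100% = mean of all compound wells on the same plate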). As to conditions: S. cerevisiae aging, superoxide DHE fluorescence; at 10 µM; stronger effect = lower value.
Assay [9] addresses Beta-adrenergic receptor kinase 1 (Homo sapiens) (UniProt P25098). As to the kind of experiment: GRK2 binders displacing RNA aptamer, biochemical, validation, human GRK2, bead flow cytometry (AID 488806;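 active means aptamer binding inhibition above 30%, about 3 SD of noise from non-fluorescent compounds; inactive means inhibition at or below 30%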). As to conditions: bead-bound GRK2, FAM-aptamer displacement, at 10 µM, stronger effect = higher value.
Assay [10] has as its target Beta-2 adrenergic receptor (Homo sapiens) (UniProt P07550). As to the kind of experiment: agonist-induced loss of surface beta2AR – cell-based, FAP fluorogen, flow cytometry, validation set, pilot screen (AID 504459;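 active means percent response above 42, roughly 3 SD of non-fluorescent test compounds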;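 further: agonist-driven loss of surface beta2AR via internalization measured by FAP dye flow cytometry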). As to conditions: Am2.2-beta2AR cells, at 10 µM, stronger effect = higher value.
Assay [11] concerns the target AP-2 complex subunit beta (Homo sapiens) (UniProt P63010). As to the kind of experiment: beta-arrestin/AP2 interaction blockers – biochemical, validation set, GST-AP2 beads, flow cytometry, pilot screen (AID 504541;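 active means inhibition above 54%, about 3 SD of non-fluorescent compounds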;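 further: AP2 carries R879A mutation and is captured from E. coli lysate; bead-bound FITC arrestin peptide fluorescence measuring arrestin peptide binding to AP2; 0% = DMSO wells and 100% = excess unlabeled arrestin peptide control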). As to conditions: FITC arrestin peptide, at 10 µM, stronger effect = higher value.
A short description of assay [12]: cytosolic pH regulators acting via V-ATPase – S. cerevisiae, pHLuorin, HTS validation (AID 504600; in the data active means response above about 15%;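 further: plate controls were DMSO for no effect and reference compound for full effect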). As to conditions: V-ATPase proton transport, at 10 µM, stronger effect = higher value.
For assay [13], the system named is anti-desmoglein-3 scFv antibody binding to human DSG3. As to the kind of experiment: blockers of pathogenic pemphigus antibody–desmoglein-3 binding – biochemical, validation compound set, bead-based, flow cytometry, pilot screen (AID 588368;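 active means binding below the plate cutoff, the plate median minus 3 SD, with a reading above zero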;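 further: signal is the median channel fluorescence of bead-bound GFP antibody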). As to conditions: Protein G beads, DSG3-Fc, scFv-GFP binding, at 10 µM, stronger effect = lower value.
In assay [14] the test system is Botulinum neurotoxin type F light chain protease (Clostridium botulinum). As to the kind of experiment: Clostridium botulinum type F light chain protease inhibitors, microsphere substrate cleavage, validation (AID 588459). As to conditions: multiplex microsphere protease substrate cleavage assay, flow cytometry; at 10 µM; stronger effect = higher value.
Assay [15] deals with Botulinum neurotoxin type A (Clostridium botulinum) (UniProt P0DPI0). As to the kind of experiment: BoNT/A light chain protease inhibitors, biochemical, multiplex microsphere flow cytometry, validation set (AID 588460). As to conditions: at 10 µM, stronger effect = higher value.
For assay [16], the target named is Lethal factor (Bacillus anthracis) (UniProt P15917). As to the kind of experiment: Bacillus anthracis lethal factor inhibition, microsphere flow cytometry protease assay, validation at 10 µM (AID 588461). As to conditions: multiplex microsphere protease cleavage assay, stronger effect = higher value.
Assay [17] in a line: Nile Red efflux blockade in pump-expressing yeast – validation compound set, multiplex, phenotypic, pilot screen (AID 588506;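 active means efflux inhibition above 0.42, the validation set average plus 4 SD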;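 further: Nile Red retained in cells so higher fluorescence means more efflux inhibition; 0 = negative control wells and 1 = enniatin B 25 µM full block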). As to conditions: S. cerevisiae pump-expressing triplex, Nile Red efflux flow cytometry; at 10 µM; stronger effect = higher value.
The target of assay [18] is ATP-binding cassette sub-family B member 6 (Homo sapiens) (UniProt Q9NP58). As to the kind of experiment: blockers of ABCB6-driven porphyrin uptake – K562-ABCB6 cells, flow cytometry, validation set, pilot screen (AID 588550;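 active means inhibition above the screen-wide mean plus 3 SD, about 51%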;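 further: 0% = DMSO wells and 100% = benzethonium chloride 70 µM positive control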). As to conditions: K562-ABCB6 porphyrin accumulation, 1 h, at 10 µM, stronger effect = higher value.
Assay [19] in a line: AML differentiation inducers, ER-HoxA9 marrow cells – cell-based, GFP/MAC1 double positive, flow cytometry, validation set, primary screen (AID 588685;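 active means differentiation response of at least 50%, scaled between solvent and reference control, from cells with both markers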;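 further: compound exposure lasts four days before antibody staining and flow analysis; 0% = DMSO wells and 100% = 5 µM fulvestrant positive control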). As to conditions: stronger effect = higher value.

Sequence of ATP-binding cassette sub-family B member 6 (Homo sapiens) (Q9NP58 whole entry, looked up): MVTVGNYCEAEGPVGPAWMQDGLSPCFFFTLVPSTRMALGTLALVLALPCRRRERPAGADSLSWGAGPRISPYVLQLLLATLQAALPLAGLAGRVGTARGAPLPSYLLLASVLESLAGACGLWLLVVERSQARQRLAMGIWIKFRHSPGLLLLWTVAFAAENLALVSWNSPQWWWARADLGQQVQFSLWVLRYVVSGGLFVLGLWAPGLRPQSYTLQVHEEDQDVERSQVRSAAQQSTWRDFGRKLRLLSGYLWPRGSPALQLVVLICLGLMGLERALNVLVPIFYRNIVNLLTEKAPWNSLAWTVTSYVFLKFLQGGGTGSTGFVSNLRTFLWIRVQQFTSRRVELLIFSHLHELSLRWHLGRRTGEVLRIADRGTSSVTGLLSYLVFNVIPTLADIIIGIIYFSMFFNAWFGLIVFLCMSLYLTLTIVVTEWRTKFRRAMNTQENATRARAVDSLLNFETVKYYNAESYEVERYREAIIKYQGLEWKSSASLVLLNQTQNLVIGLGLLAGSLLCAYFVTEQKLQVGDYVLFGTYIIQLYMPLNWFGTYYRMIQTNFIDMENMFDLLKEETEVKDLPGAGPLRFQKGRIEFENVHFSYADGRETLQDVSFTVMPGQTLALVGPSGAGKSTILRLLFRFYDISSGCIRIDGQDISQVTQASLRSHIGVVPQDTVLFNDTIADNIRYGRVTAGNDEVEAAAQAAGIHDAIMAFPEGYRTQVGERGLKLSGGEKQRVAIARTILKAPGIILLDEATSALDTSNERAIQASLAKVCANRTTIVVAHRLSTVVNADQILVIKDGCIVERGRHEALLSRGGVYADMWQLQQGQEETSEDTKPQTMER
Sequence of Beta-adrenergic receptor kinase 1 (Homo sapiens) (P25098 whole entry, looked up): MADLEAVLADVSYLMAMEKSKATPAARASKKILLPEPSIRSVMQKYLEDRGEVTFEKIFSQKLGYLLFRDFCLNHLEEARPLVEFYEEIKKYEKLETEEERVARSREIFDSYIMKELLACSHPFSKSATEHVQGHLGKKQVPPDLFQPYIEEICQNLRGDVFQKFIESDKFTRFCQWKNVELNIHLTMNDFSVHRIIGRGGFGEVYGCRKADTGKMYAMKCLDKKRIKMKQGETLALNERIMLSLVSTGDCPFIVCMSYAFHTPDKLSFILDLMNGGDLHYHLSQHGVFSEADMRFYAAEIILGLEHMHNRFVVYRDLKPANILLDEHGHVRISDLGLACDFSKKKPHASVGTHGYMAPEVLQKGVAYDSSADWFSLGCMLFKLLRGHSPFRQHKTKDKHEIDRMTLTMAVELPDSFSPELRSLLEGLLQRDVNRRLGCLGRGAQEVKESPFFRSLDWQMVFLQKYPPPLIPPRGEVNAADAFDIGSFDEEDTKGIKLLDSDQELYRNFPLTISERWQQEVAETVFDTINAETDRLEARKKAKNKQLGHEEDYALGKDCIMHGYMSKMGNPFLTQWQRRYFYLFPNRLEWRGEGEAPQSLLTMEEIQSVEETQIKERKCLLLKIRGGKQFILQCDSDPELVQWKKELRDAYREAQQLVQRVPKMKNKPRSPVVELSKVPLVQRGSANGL
Sequence of Lethal factor (Bacillus anthracis) (P15917 whole entry, looked up): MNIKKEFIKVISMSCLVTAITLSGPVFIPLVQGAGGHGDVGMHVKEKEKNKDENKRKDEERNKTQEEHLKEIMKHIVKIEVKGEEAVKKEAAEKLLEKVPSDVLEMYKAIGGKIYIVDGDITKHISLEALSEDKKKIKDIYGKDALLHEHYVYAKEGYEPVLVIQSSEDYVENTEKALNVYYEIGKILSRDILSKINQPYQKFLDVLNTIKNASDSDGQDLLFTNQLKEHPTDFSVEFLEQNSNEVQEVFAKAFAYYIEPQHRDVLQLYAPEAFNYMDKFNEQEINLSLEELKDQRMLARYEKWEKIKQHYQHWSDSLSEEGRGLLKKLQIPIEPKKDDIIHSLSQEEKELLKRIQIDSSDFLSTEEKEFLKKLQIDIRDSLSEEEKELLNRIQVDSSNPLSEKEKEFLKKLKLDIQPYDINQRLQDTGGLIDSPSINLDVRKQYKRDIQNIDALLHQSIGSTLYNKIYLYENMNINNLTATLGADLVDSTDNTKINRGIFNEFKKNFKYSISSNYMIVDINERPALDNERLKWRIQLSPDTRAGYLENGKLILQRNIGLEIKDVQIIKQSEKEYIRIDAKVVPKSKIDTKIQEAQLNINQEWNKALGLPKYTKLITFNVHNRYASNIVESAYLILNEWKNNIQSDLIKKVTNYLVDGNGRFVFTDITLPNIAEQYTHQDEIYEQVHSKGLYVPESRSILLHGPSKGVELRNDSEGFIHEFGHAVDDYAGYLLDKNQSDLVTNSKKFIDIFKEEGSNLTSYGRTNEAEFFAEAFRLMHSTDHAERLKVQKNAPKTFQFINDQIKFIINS
Sequence of Botulinum neurotoxin type A (Clostridium botulinum) (P0DPI0 whole entry, looked up): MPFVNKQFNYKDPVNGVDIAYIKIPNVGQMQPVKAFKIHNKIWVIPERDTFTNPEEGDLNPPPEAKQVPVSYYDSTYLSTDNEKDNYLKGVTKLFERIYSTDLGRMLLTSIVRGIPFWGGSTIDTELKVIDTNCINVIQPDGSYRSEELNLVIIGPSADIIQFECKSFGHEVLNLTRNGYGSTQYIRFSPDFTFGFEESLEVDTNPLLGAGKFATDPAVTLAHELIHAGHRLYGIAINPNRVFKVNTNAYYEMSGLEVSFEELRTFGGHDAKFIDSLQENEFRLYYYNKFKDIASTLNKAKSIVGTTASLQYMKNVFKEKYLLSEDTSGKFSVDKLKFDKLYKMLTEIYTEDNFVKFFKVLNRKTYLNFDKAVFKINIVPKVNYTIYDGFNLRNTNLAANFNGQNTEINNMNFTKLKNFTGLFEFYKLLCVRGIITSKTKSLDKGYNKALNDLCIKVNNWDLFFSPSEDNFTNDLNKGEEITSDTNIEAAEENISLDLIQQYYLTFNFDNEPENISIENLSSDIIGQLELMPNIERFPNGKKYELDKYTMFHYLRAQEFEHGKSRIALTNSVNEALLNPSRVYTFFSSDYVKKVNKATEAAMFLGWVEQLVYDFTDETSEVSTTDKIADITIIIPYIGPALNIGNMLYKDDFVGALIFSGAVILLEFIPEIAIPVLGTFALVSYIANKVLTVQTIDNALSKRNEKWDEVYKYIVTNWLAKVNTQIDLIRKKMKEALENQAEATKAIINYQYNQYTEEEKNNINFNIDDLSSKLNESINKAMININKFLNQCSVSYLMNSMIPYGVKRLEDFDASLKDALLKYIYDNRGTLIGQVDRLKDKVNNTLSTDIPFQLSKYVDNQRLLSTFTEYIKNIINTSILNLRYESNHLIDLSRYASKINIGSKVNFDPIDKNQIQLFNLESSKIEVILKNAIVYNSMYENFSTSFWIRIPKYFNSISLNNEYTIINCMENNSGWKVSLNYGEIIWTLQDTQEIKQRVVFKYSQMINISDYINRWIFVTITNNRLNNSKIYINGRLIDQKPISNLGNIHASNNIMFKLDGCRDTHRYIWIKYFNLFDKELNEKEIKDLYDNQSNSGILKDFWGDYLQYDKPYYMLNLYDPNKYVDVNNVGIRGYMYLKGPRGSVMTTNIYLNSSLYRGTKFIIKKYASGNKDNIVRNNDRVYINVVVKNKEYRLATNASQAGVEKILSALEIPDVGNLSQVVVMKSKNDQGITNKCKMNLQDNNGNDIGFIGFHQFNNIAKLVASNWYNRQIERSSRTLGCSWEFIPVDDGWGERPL
Sequence of Beta-2 adrenergic receptor (Homo sapiens) (P07550 whole entry, looked up): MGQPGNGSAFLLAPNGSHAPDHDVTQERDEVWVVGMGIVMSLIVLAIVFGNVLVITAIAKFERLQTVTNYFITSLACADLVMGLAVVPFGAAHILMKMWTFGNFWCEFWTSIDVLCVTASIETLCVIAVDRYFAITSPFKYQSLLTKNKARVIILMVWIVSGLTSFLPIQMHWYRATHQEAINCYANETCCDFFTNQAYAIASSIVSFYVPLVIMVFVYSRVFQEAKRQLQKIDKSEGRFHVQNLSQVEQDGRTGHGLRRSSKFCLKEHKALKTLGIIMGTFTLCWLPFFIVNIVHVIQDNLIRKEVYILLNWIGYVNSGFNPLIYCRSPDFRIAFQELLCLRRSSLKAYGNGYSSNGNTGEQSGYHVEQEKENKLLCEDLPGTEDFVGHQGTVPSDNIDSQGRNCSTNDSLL
Sequence of AP-2 complex subunit beta (Homo sapiens) (P63010 whole entry, looked up, one chain of several): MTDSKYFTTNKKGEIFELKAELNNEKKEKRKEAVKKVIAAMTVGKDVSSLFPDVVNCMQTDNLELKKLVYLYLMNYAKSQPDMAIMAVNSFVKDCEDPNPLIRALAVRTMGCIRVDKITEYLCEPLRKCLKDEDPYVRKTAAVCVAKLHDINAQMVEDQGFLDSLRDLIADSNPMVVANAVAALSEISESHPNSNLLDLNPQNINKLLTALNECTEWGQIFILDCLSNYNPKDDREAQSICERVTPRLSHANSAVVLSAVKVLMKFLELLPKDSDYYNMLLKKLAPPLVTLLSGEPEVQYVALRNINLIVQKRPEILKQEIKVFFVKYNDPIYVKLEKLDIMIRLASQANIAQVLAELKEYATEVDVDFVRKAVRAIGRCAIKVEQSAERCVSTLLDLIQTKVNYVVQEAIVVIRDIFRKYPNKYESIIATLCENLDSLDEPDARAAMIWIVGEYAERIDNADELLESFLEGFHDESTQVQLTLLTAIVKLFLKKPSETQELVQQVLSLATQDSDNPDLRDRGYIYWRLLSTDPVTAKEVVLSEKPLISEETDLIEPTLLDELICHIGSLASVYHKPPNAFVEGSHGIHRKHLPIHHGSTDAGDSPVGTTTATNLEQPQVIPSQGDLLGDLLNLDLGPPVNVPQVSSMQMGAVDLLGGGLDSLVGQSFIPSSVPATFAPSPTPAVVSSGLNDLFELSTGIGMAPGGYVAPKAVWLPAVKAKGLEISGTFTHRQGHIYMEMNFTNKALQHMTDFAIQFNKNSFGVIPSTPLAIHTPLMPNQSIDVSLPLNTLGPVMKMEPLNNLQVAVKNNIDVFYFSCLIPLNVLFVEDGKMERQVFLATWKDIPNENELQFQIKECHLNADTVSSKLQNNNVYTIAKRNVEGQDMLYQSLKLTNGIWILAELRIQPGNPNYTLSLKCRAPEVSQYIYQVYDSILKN

Consider `Cc1cc2c(C(C)C)c(O)c(O)c(C=O)c2c(O)c1-c1c(C)cc2c(C(C)C)c(O)c(O)c(C=O)c2c1O`, for which the percent of DMSO control GFP in [1] was 107% (inactive). The GFP response vs DMSO in assay [2] was 103% (inactive); in assay [4], 130% (inactive). For the same molecule, the percent response of DMSO control in [3] was 97% (inactive). For the same molecule, the GFP response, % of DMSO in assay [5] was 112% (inactive). Besides, in assay [6], the double positive events was 63.4%. In addition, the vesicle binding response in assay [6] was 161% (inactive). The inhibition – broadly, the drop in the measured response relative to a control, in per cent – is 11.7% (inactive) in assay [7]; 14% (inactive) in assay [11]; 2.6% (inactive) in [14]; 0.9% (inactive) in assay [15]; -7.5% (inactive) in assay [16]; -3% (inactive) in [18]. In assay [8], the superoxide response (% of plate) is 119% (inactive). Moreover, in assay [9], the aptamer binding inhibition was 5% (inactive). Besides, the figures for the response in assay [10] and in [12] were -1.41% (inactive) and 1.35% (inactive), respectively. In assay [13], the binding (% of control) is 64.8% (active). The efflux inhibition (fraction of control) in assay [17] is 0.25 (inactive). Besides, the differentiation response in assay [19] was 16.7% (inactive).

Turning to `COc1cccc(Oc2c(C)oc3cc(OC(=O)N(C)C)ccc3c2=O)c1`, the percent of DMSO control GFP in [1] was 102% (inactive). The GFP response vs DMSO is 102% (inactive) in assay [2] and 99.1% (inactive) in assay [4]. In addition, in [3], the percent response of DMSO control was 107% (inactive). For the same molecule, the GFP response, % of DMSO in [5] was 99.4% (inactive). The molecule further returned a double positive events in assay [6] of 60.2%. Besides, the vesicle binding response in assay [6] is 148% (inactive). Moreover, the inhibition in assay [7] was 5.61% (inactive); in assay [11] it was 8.84% (inactive); in [14], -1.7% (inactive); in [15], -0.4% (inactive); in [16], -1.2% (inactive); in assay [18] it was 23% (inactive). The superoxide response (% of plate) in assay [8] was 110% (inactive). The aptamer binding inhibition in assay [9] is 0% (inactive). The response was -2.34% (inactive) in assay [10] and -4.25% (inactive) in assay [12]. The binding (% of control) in assay [13] is 101% (inactive). Further, the efflux inhibition (fraction of control) in [17] was -0.02 (inactive). The differentiation response in assay [19] was -3.11% (inactive).

In the case of `CC(C)NC(C)C(=O)c1ccc2ccccc2c1` (stereo not given), the percent of DMSO control GFP in assay [1] was 104% (inactive). Besides, the results for the GFP response vs DMSO in assay [2] and in assay [4] were 99.6% (inactive) and 113% (inactive), respectively. Also, in [3], the percent response of DMSO control was 98.6% (inactive). Moreover, the GFP response, % of DMSO in [5] is 107% (inactive). Also, the double positive events in assay [6] was found to be 63.7%. For the same molecule, in [6], the vesicle binding response is 278% (inactive). Besides, the inhibition in [7] is -0.43% (inactive); in assay [11] it was -7.53% (inactive); in assay [14] it was 1.8% (inactive); in assay [15] it was 2% (inactive); in [16] it was 1.1% (inactive); in [18], 106% (active). Moreover, the superoxide response (% of plate) in [8] was 121% (inactive). Besides, the aptamer binding inhibition in assay [9] was 1% (inactive). The response was 14.8% (inactive) in assay [10] and 3.67% (inactive) in assay [12]. In addition, the binding (% of control) in [13] is 98.4% (inactive). For the same molecule, the efflux inhibition (fraction of control) in assay [17] is -0.28 (inactive). The differentiation response in assay [19] is 108% (active).

On to `COP(=S)(OC)SCN1C(=O)c2ccccc2C1=O`, for which the percent of DMSO control GFP in assay [1] was 90.6% (inactive). Further, the values for the GFP response vs DMSO in assay [2] and in assay [4] were 92.7% (inactive) and 144% (inactive), respectively. For the same molecule, in assay [3], the percent response of DMSO control was 97% (inactive). The GFP response, % of DMSO in assay [5] was 107% (inactive). The molecule also came in with a double positive events in [6] of 63.5%. In addition, in assay [6], the vesicle binding response is 194% (inactive). For the same molecule, the inhibition in assay [7] was 0.59% (inactive); in [11], -11.6% (inactive); in assay [14] it was -1.7% (inactive); in assay [15] it was -0.5% (inactive); in assay [16] it was -2.9% (inactive); in assay [18], -1% (inactive). Besides, the superoxide response (% of plate) in assay [8] was 97.7% (inactive). Moreover, the aptamer binding inhibition in assay [9] was -4% (inactive). In addition, the figures for the response in assay [10] and in [12] were -10.4% (inactive) and 6.49% (inactive), respectively. In [13], the binding (% of control) is 96.4% (inactive). Besides, in assay [17], the efflux inhibition (fraction of control) was -0.09 (inactive). The differentiation response in [19] was 3.88% (inactive).
